From PubChem BioAssay
Sampled rows, rich in hits. Any-hit rate of the full collection: about 9.4%.
HPGD inh – qHTS Assay for Inhibitors of HPGD (15-Hydroxyprostaglandin Dehydrogenase); Potency, µM, without a hit: top-dose activity change, negative = inhibition, hits mostly inhibitors; purified HPGD, NADH fluorescence kinetic, PGE2 substrate; AID 894, 2007; hit rate 4.3% among 150,000; 15-hydroxyprostaglandin dehydrogenase [NAD(+)] (Homo sapiens), P15428; active means well fitted inhibition curve with a large enough effect, not every such curve was filed as active; inconclusive means small, poorly fitted or top-dose-only effect, or another doubt; inactive means no such curve, though single readings can be large or run the other way; further: potency means the concentration at half of the fitted maximal effect; on the % scale 0 is the no-effect control and ±100 the full control effect
Target sequence (P15428 whole entry, looked up): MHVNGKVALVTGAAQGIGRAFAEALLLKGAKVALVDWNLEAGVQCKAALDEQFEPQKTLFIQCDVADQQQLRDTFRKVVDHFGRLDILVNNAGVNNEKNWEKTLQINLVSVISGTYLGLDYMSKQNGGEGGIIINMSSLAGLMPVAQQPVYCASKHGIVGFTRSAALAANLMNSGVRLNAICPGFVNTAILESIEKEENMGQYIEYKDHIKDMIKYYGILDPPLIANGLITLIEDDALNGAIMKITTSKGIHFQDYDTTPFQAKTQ
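NADH formation kinetics: reaction with 30 uM PGE2 and 1 mM NAD+ (final), 20 nM enzyme, Tris-HCl pH 8 with Tween 20, after 15 min compound preincubation at room temperature. Fluorescence change, last versus first of five reads.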
HTT ATP protect – qHTS Multiplex Assay to Identify Dual Action Probes in a Cell Model of Huntington: Cytoprotection (ATP) | Potency, µM (doses to about 56.4 µM), for the others: cytoprotection (ATP increase), hits mostly activators | PC12 HTT-Q103 induced, cytoprotection, ATP luminescence, 40 h | hit rate 0.14% among 230,000 | AID 1471, 2008; further: potency means the concentration at half of the fitted maximal effect; % of control where 0% means no effect; nearly all actives have a fitted effect of over 45% in size
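Huntington model: PC12 line, ecdysone-inducible HTTQ103 exon1–GFP, tebufenozide 100 nM. Test articles in a dose series. Endpoint luminescence from cellular ATP.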
ALDH1A1 block – qHTS Assay for Inhibitors of Aldehyde Dehydrogenase 1 (ALDH1A1) | Aldehyde dehydrogenase 1A1 (Homo sapiens), P00352 | Purified ALDH1A1, NADH fluorescence, propionaldehyde substrate | hit rate 7.3% among 220,000 | Potency, µM (series often up to 75.3 µM), without a hit: at the highest dose activity, negative = inhibition, most hits filed as inhibitors; active means well fitted inhibition curve with a large enough effect, not every such curve was filed as active; inconclusive means small, poorly fitted or top-dose-only effect, or another doubt; inactive means no such curve, though single readings can be large or run the other way;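 further: potency means the concentration at half of the fitted maximal effect; plate controls were no enzyme wells and a reference inhibitor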
Target sequence (P00352 whole entry, looked up): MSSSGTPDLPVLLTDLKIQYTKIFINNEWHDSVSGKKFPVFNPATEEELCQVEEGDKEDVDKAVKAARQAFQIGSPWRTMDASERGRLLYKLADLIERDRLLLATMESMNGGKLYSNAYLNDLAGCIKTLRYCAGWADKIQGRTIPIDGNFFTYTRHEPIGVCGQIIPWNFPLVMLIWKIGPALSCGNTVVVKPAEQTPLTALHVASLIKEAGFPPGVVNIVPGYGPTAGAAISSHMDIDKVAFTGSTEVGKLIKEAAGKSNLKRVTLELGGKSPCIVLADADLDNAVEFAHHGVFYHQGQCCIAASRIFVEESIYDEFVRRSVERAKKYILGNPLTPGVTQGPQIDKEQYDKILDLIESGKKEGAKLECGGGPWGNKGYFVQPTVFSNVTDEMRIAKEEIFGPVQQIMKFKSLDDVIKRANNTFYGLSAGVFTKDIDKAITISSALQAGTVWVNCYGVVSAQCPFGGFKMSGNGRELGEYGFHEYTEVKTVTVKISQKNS
IMPase cell inh – qHTS Assay for Identifying the Cell-Membrane Permeable IMPase Inhibitors; CHO-M1 cells, IP1 accumulation, HTRF TR-FRET ratio; AID 901, 2007; 120,000 tested, under 10 active; Inositol monophosphatase 1 (Rattus norvegicus), P97697; inhibition (IP1 accumulation), % at 46.1 µM; active means well fitted curve in the direction sought with a large enough effect in the signal ratio, not every such curve was filed as active; inconclusive means small, poorly fitted or top-dose-only effect, or a change in a side signal; inactive means no such curve, though single readings can be large or run the other way; the % refers to the signal ratio;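 further: cells stimulated with carbachol in lithium chloride buffer; plate controls were DMSO basal wells for no effect and reference inhibitor wells for full effect; higher means more IMPase inhibition seen as more IP1 and lower FRET ratio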
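Elevated IP1 in lysates lowers TR-FRET signal (665/620 ratio and 620 channel reported). Cells were CHO-M1, given carbachol (50 uM as added) plus 50mM LiCl, pH 7.4, 30 min, 37C; compounds titrated up to 46 uM; AC50 by Hill equation.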
HTT aggregate – qHTS Multiplex Assay to Identify Dual Action Probes in a Cell Model of Huntington: Aggregate Formation (GFP). PC12 HttQ103-GFP aggregates, Acumen cytometry, 40 h. Potency, µM (titrated, usually from 46.1 µM), without a hit: at the highest dose activity change, negative = inhibition, usual class: inhibitors. hit rate 1.1% among 220,000. AID 1688, 2009; further: potency means the concentration at half of the fitted maximal effect; on the % scale 0 is the no-effect control and ±100 the full control effect; nearly all actives have a fitted effect of over 60% in size
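Aggregates are detected as GFP objects 1–25 µm with signal 6 STDEV over background in lysates of induced PC12 cells. These carry Huntingtin exon 1 with 103 glutamines fused to GFP under an ecdysone promoter; compounds titrated.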
IMPase Li cell – qHTS Assay for Identifying the Cell-Membrane Permeable IMPase Inhibitors: Potentiation with Lithium; hit rate 0.35% among 210,000; AID 1457, 2008; CHO-M1 cells, IP1 TR-FRET (IP-One), carbachol + lithium; Potency, µM (doses to about 59.4 µM), without a hit: top-dose activity, negative = IMPase inhibition, usual class: inhibitors;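 further: IP1 builds up when IMPase is blocked and the TR-FRET signal falls; potency means the concentration at half of the fitted maximal effect; plate controls were basal vehicle for no effect and high inhibitor control for full effect; nearly all actives have a fitted effect of over 50% in size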
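Lithium-sensitised IP1 accumulation assay; M1-expressing CHO cells treated 30 min at 37C with compound. Competitive antibody detection by time-resolved FRET followed a 10 min room-temperature lysis step.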
* marks the source's active call; other numbers are inactive results; ? = inconclusive; nt = no result given; ! = not confirmed by another sample; [ ] = another dose, or the depositor's remark. Unless noted, the call rests on the fitted dose curve; in most records, active means well fitted curve in the direction sought with a large enough effect; inconclusive means small, poorly fitted or top-dose-only effect, or another doubt; inactive means no such curve, though single readings can be large; an effect the other way counts as inactive or inconclusive.

SMILES | HPGD inh | HTT ATP protect | ALDH1A1 block | IMPase cell inh | HTT aggregate | IMPase Li cell
CCC(Oc1ccc(F)cc1)C(=O)Nc1c(C(=O)c2ccc(C)cc2)oc2ccccc12 (stereo not drawn) | nt | nt | nt | 8 | nt | nt
CCOc1ccc(CCNC(=O)c2nnc(Cc3cc(OC)c(OC)c(OC)c3)o2)cc1OCC | nt | nt | nt | 5 | nt | nt
CCn1c2ccccc2c2nnc(SCC(=O)NCc3cccs3)nc21 | -15% | -23%[10 µM] | -2% | 3 | 12% | -4%[38.3 µM]
CCOC(=O)c1cc(CC)sc1/N=C/C1=C(O)CCCC1=O | -14% | nt | -9% | nt | 7% | 1%
O=P(O)(O)O[C@@H]1O[C@H](CO)[C@@H](O)[C@H](O)[C@@H]1O | -1% | -6%[10 µM] | 5%[13.5 µM] | nt | nt | -6%
C[C@H](O)[C@H](O)[C@@H]1CNc2nc(N)[nH]c(=O)c2N1 | nt | -21%[1.9 µM] | nt | 0 | nt | nt
CCn1c(O)c(N=NC(=O)CNc2ccc(C)cc2)c2ccccc21 | -5% | 15%[10 µM] | -16% | nt | -5% | 6%
C=CCN(c1ccccc1Cl)S(=O)(=O)c1cccc(C(=O)NCCc2ccc(OC)cc2)c1 | -16% | ? | ? | nt | ? | 4%
CCOCCCNC(=O)C(c1ccc(C)cc1)N(Cc1cccs1)C(=O)c1ccccc1O (stereo not drawn) | nt | -30% | 16µM* | nt | 2% | 12%
CCN(c1ccccc1)S(=O)(=O)c1cc(C(=O)Nc2ccc(Br)cc2)ccc1F | ? | nt | 28µM* | nt | ? | 16%
Cc1cc(C(=O)Nc2ccc(N3CCCC3)c(Cl)c2)ccc1[N+](=O)[O-] | -11% | -2%[10 µM] | 20µM* | nt | -21% | 5%
COc1cc2c3cc1Oc1cc(ccc1O)C[C@@H]1c4c(cc(OC)c(O)c4Oc4ccc(cc4)C[C@H]3[N+](C)(C)CC2)CC[N+]1(C)C | -2% | ? | 2%[13.5 µM] | nt | nt | -4%
CCCCCCCCCCCCCCCC(=O)C1=C(O)C(CO)OC1=O (stereo not drawn) | nt | -9% | -5% | nt | nt | 24%
CCC(=O)Nc1cccc(NC(=S)NC(=O)c2ccc(C)cc2)c1 | nt | 2%[10 µM] | 13µM* | nt | 7%[9.22 µM] | 5%
Cc1cccc(C)c1Nc1oc(-c2ccccc2)nc1-c1cccc2ccccc12 | -17% | -20% | 0% | nt | nt | 10%
COC(=O)[C@H](CCCN=C(N)N)NC(=O)CCCc1c(-c2ccccc2)[nH]c2c(F)cc(F)cc12 | -12% | -1% | -8% | nt | nt | 7%
Oc1ccc(N2CCN(c3ncnc4sc(-c5ccccc5)cc34)CC2)cc1 | nt | nt | 25µM* | nt | ? | 4%
Cc1c(NC(=O)Nc2ccc(Cl)c(C(F)(F)F)c2)c(=O)n(-c2ccccc2)n1C | nt | nt | nt | 1 | nt | nt
CCCCCC(=O)CC[C@@H]1[C@@H](C/C=C\CCCC(=O)O)[C@@H](O)C[C@H]1O | -6% | -20% | -2% | nt | nt | 6%
Cc1ccc(NC(c2cccc(Cl)c2)c2nnc(-c3ccccc3)o2)cc1F (stereo not drawn) | nt | nt | nt | 2 | nt | nt
C1CCN=C(NC23CC4CC(CC(C4)C2)C3)CC1 | -6% | nt | 7% | nt | 9% | 2%
O=C(NCc1ccc2c(c1)OCO2)c1cccc(F)c1 | 16µM* | -6% | -1% | 0 | -9% | 2%[38.3 µM]
O=C(CC1N=C2c3ccccc3N=C(SCC(=O)Nc3ccccc3F)N2C1=O)NCc1ccc2c(c1)OCO2 (stereo not drawn) | nt | nt | nt | 6 | nt | nt
COc1ccc(S(=O)(=O)NCc2cccs2)cc1 | -19% | ? | 10µM* | -2 | -21% | 18%[38.3 µM]
Cc1ccc2nc(C3CCN(S(=O)(=O)c4ccc5ccccc5c4)CC3)[nH]c2c1 | -17% | -77% | ? | 5 | 18µM* | -1%[38.3 µM]
SMILES | HPGD inh | HTT ATP protect | ALDH1A1 block | IMPase cell inh | HTT aggregate | IMPase Li cell
COc1ccc(CNC(=O)c2sc(=S)n(-c3ccccc3)c2N)cc1 | nt | -13%[10 µM] | nt | nt | -17%[9.22 µM] | nt
Cn1c(=O)c2c(nc(CN3CCN(c4ccccc4)CC3)n2CCN2CCOCC2)n(C)c1=O | 2% | -1% | ? | -13 | ? | -1%[38.3 µM]
COc1cccc2cc(C(=O)C3=C(O)C(=O)N(CCN4CCOCC4)C3c3cccs3)oc12 (stereo not drawn) | -11% | 1% | 25µM* | -10 | 17% | ?
O=C(c1ccco1)N1CCN(C(c2cccs2)c2nnnn2C2CCCCC2)CC1 (stereo not drawn) | 3% | -23%[10 µM] | 18µM* | -2 | 17% | -12%[38.3 µM]
O=C(/C=C/c1ccc(Br)o1)Nc1nccs1 | nt | 0%[10 µM] | 22µM* | nt | 5% | 3%
CCc1nnc(NC(=O)c2ccc(S(=O)(=O)N3CCCc4ccccc43)cc2)o1 | -7% | -69%[10 µM] | 6% | 0 | 8.9µM* | 24%[38.3 µM]
Cc1ccc(N(CC(N)=O)C2SC(=O)NC2=O)cc1 (stereo not drawn) | -15% | -7%[10 µM] | ? | nt | -1% | -13%
CC(C)(C)c1nnc(SCC(=O)c2ccccc2)n(N)c1=O | 25µM* | nt | 9% | nt | 10% | 18%
O=c1c(/C=N/O)coc2ccc3ccccc3c12 | -28% | -16%[0.074 µM] | 11µM* | -14 | 9% | -2%[38.3 µM]
CC1CCN(C(=O)c2ccc(SCc3ccccc3F)c([N+](=O)[O-])c2)CC1 | 25µM* | 28%[10 µM] | ? | 1 | -11% | 18%
COc1ccc(Cn2nnnc2C(c2cc3ccc(OC)cc3[nH]c2=O)N2CCC(C)CC2)cc1 (stereo not drawn) | -8% | -10% | 0.89µM* | 0 | -18% | 15%[38.3 µM]
COc1ccc(OC)c(N/C=C2/CCCCC2=O)c1 | 18µM* | -4% | ? | 18 | 18% | 27%[38.3 µM]
Clc1ccc(-c2nc3ccccn3c2Nc2ccc3c(c2)OCCO3)s1 | nt | nt | nt | 2 | nt | nt
Clc1ccc(-c2nn3c(C4COc5ccccc5O4)nnc3s2)cc1 (stereo not drawn) | 13µM* | -11%[0.074 µM] | 7.9µM* | 4 | -10% | -5%[38.3 µM]
O=C(c1cccs1)c1cn(CCOc2ccc(F)cc2)c2ccccc12 | nt | nt | nt | -2 | nt | nt
O=C(C1=C[C@H](C2CCCCC2)C[C@H](OCCCCO)O1)N1CCN(Cc2ccccc2)CC1 | nt | 21%[10 µM] | 14µM* | nt | 14%[9.22 µM] | 3%
Cc1[nH]nc(SCC(=O)N2CCC(C)CC2)c1[N+](=O)[O-] | 6.3µM* | 11% | 10µM* | 6 | -17% | 54%[38.3 µM]
O=C(COC(=O)CCN1C(=O)c2ccccc2C1=O)Nc1ccc(S(=O)(=O)N2CCCC2)cc1 | -14% | 6%[4.97 µM] | 5µM* | 16 | 1% | 9%[38.3 µM]
O=C(COC(=O)c1cc(S(=O)(=O)N2CCCCC2)ccc1N1CCOCC1)NC1CCS(=O)(=O)C1 (stereo not drawn) | nt | -28% | 11% | nt | -2% | 2%
Cc1ccc(NS(=O)(=O)c2ccc(N3CCN(c4ccc(O)cc4)CC3)c([N+](=O)[O-])c2)c(C)c1 | -5% | 32%[10 µM] | 14µM* | nt | -30% | 7%
CC#C[C@]1(O)CC[C@H]2C3CCC4=CC(=O)CCC4=C3[C@@H](c3ccc(N(C)C)cc3)C[C@@]21C (stereo partly drawn) | -8% | -69% | 6% | nt | nt | 19%
